# Screening data: PubChem BioAssay, National Center for Advancing Translational Sciences (NCATS)
# A selection: hits, their analogues and other compounds. The true share with any hit is near 21%.
# DT40 TDP1 no CPT: qHTS for Inhibitors of human tyrosyl-DNA phosphodiesterase 1 (TDP1): qHTS in cells in absence of CPT; DT40 Tdp1-/- hTDP1 cells, no CPT, ATP luminescence, 48 h; Potency, µM (top dose mostly 46.2 µM), for the others: at the top dose activity change, negative = growth inhibition, hits mostly inhibitors; 15% of 420,000 active; AID 686978, 2013; further: potency means the concentration at half of the fitted maximal effect; nearly all actives have a fitted effect of over 55% in size
#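 Luminescent ATP content (CellTiter-Glo) served as the growth readout. Knockout chicken DT40 cells expressing human TDP1 were exposed to compounds without camptothecin for a minimum 48 hr at 37 °C.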
# DT40 TDP1 CPT: qHTS for Inhibitors of human tyrosyl-DNA phosphodiesterase 1 (TDP1): qHTS in cells in presence of CPT. chicken DT40 Tdp1-/-;hTDP1 cells + 20 nM CPT, ATP luminescence, 48 h. Potency, µM (series often up to 46.2 µM), for inactives: at the top dose activity change, negative = growth inhibition, actives largely listed as inhibitors. 12% of 420,000 active. AID 686979, 2013; further: potency means the concentration at half of the fitted maximal effect; nearly all actives have a fitted effect of over 55% in size
#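 Chicken DT40 Tdp1-/- cells complemented with human TDP1, 400 cells/well, exposed to compounds plus 20 nM camptothecin for at least 48 h at 37 C; viability read as ATP content by CellTiter-Glo luminescence.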
# RORgamma inh: qHTS for inhibitors of ROR gamma transcriptional activity. Drosophila S2 Gal4-RORgamma UAS-luciferase reporter, 20 h. Potency, µM (highest dose often 53.6 µM), for the others: top-dose activity change, negative = inhibition, hits mostly inhibitors. 5.4% of 310,000 active; further: potency means the concentration at half of the fitted maximal effect; nearly all actives have a fitted effect of over 60% in size
# Target sequence (P51450 whole entry, looked up, the tested form may be a part): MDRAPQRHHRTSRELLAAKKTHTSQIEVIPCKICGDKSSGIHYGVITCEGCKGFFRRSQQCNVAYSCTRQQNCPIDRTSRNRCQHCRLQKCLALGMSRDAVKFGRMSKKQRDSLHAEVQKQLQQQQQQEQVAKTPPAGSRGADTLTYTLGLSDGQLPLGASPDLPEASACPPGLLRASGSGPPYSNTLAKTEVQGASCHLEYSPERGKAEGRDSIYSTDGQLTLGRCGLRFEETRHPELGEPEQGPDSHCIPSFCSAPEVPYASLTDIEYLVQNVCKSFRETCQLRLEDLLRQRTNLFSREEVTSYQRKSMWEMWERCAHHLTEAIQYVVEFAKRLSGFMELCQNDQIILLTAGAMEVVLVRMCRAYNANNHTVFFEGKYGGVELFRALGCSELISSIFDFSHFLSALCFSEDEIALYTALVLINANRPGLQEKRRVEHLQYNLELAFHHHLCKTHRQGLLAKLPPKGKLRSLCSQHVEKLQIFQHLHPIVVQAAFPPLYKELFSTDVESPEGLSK
#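 ROR gamma transcriptional activity was tracked as Gal4-UAS luciferase output in stably transfected Drosophila Schneider cells, with compound added 1 hr before 700 uM copper sulfate induction and a 20 hr ambient-temperature incubation.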
# IL-1B inflam inh: qHTS for Inhibitors of Inflammasome Signaling: IL-1-beta AlphaLISA Primary Screen; THP-1 LPS/ATP IL-1B secretion, AlphaLISA, 16 h; active compounds read low; AID 743279, 2014; activity change, % at 57.5 µM; 4.7% of 360,000 active; in the data active means activity change below about -50%; inconclusive means mostly about -30% to -49%
#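 Secreted IL-1B measured by AlphaLISA bead assay after 16 h compound exposure of THP-1 cells; compounds (final up to 57.5 uM) added 1 h before LPS (250 ng/mL) and ATP (1.25 mM) stimulation; lower signal means less secretion.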
# ELG1 DNA repair: qHTS screen for small molecules that inhibit ELG1-dependent DNA repair in human embryonic kidney (HEK293T) cells expressing luciferase-tagged ELG1 | 2.3% of 330,000 active | Potency, µM (titrated, usually from 46.1 µM), without a hit: at the highest dose activity change, negative = inhibition, actives largely listed as inhibitors | HEK293T ELG1-luciferase reporter, luminescence, 16 h; DNA damage induced by 5-fluorouridine; further: potency means the concentration at half of the fitted maximal effect; nearly all actives have a fitted effect of over 55% in size
#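 Cells (2,000 per well) received 5-fluorouridine plus test compound or DMSO and were incubated 16 hr at 37 °C, 5% CO2. Luciferase activity was read by luminescence 30 min after ONE-Glo addition; signal suppression marked inhibition of damage-induced ELG1 function.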
# VP16 counter: VP16 counterscreen qHTS for inhibitors of ROR gamma transcriptional activity. AID 2546, 2010. 3.5% of 310,000 active. Drosophila S2 Gal4-VP16 UAS-luciferase, luminescence, 20 h. Potency, µM (titrated, usually from 53.6 µM), inactives show top-dose activity, negative = inhibition, most hits filed as inhibitors;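 further: Gal4-VP16 expression switched on by copper sulfate through the metallothionein promoter; potency means the concentration at half of the fitted maximal effect; nearly all actives have a fitted effect of over 50% in size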
# An asterisk follows results filed as active; ? = inconclusive; · = no result given; [ ] = another dose, or the depositor's remark. Unless noted, the call rests on the fitted dose curve; in most records, active means well fitted curve in the direction sought with a large enough effect; inconclusive means small, poorly fitted or top-dose-only effect, or another doubt; inactive means no such curve, though single readings can be large; an effect the other way counts as inactive or inconclusive. On the % scale 0 is the no-effect control and ±100 the full control effect.
SMILES,DT40 TDP1 no CPT,DT40 TDP1 CPT,RORgamma inh,IL-1B inflam inh,ELG1 DNA repair,VP16 counter
Cc1ccc([N+](=O)[O-])cc1N/C=C1\CCc2ccccc2C1=O,?,21µM*,6%,7,?,?
COc1cc(CNC(C)(C)CO)cc(Br)c1OCc1ccc(Cl)cc1Cl,?,?,-26%,?,0%,?
COc1ccccc1NS(=O)(=O)c1ccc(C(=O)NCc2ccncc2)cc1,-26%,-26%,·,25,7%,·
Cc1ccc(C)c(OCC(=O)Nc2ccccc2C(=O)N2CCN(C)CC2)c1,-28%,-3%,-25%,-3,2%,-11%
COc1ccc(CCC(=O)N2CCN(S(=O)(=O)c3ccc(OC(F)(F)F)cc3)CC2)cc1,0%,-19%,·,-7,-23%,·
Nc1ncnc(Nc2ccccc2Oc2ccccc2)n1,-3%,-1%,·,12,·,·
CCN(CC)CCCNC(=O)c1c2c(nc3ccccc13)C(=O)N(C1CCCCC1)C2,-14%,-3%,·,·,·,·
N#Cc1ccc(Cl)cc1NC(=O)CSc1cccc[n+]1[O-],23µM*,?,·,18,-1%,·
CCOC(=O)C1(Cc2ccccc2)CCCCCC1=O (stereo unspecified),?,?,·,-4,·,·
O=C(OCC(=O)N1CCCC1)c1ccc(Cl)c([N+](=O)[O-])c1,-12%,2%,-13%,-57*,8%,14%
Cc1c2ccccc2cc[n+]1C,-16%,-6%,·,·,·,·
O=C(Nc1ccc(S(=O)(=O)N2CCCC2)cc1)Nc1ccc(F)cc1F,29µM*,?,·,-13,·,·
CC(C)c1ccc(C2C3=C(CC(C)(C)CC3=O)NC3=C2C(=O)c2ccccc23)cc1 (stereo unspecified),?,21µM*,3%,?,?,-4%
Cc1ccc2cc(CN(CCN3CCCC3)C(=O)Nc3ccc(F)cc3)c(=O)[nH]c2c1C,18µM*,23µM*,-16%,?,-1%,-1%
C[C@@]12CCC3[C@@](CCC4[C@@]3(C)CCC[C@@]4(C)C(=O)Nc3ccc(Cl)cc3)(CC1=O)C2 (stereo partly specified),?,?,·,27,0%,·
CCC1CSC(Nc2ccc(C(=O)/C=C/c3ccc(Br)cc3)cc2)=N1 (stereo unspecified),?,?,39%,-93*,15%,-18%
c1ccc(Cn2c(NCc3ccccn3)nc3ccccc32)cc1,-3%,-29%,10µM*,-27,-4%,-6%
COc1ccc(C=C2CCC3C(=O)CCCC3(C)C2=O)cc1 (stereo unspecified),?,-1%,·,-18,·,·
Cn1c(SCC(=O)Nc2cccc(C(=O)O)c2)nnc1-c1cc2cc(Br)ccc2o1,0%,7%,-8%,13,24%,-3%
CCS(=O)(=O)c1ccc(O)c(NC(=O)c2ccc(S(=O)(=O)N3CCCCCC3)cc2)c1,-3%,-7%,·,10,-9%,·
C=CCC1(CC=C)CCCN1C(=O)c1cc(COc2ccccc2SC)on1,21µM*,?,6%,-1,?,-20%
O=C(CCNS(=O)(=O)c1ccccc1F)OCc1ccccc1Cl,-19%,-32%,·,-6,-4%,·
Cc1cccc(-n2c(SCC(=O)N3CC(=O)Nc4ccccc43)nc3ccccc3c2=O)c1C,18µM*,?,?,-62*,21µM*,0%
COc1ccc(S(=O)(=O)N2CCC(C(=O)N(C)Cc3ccc(C)o3)CC2)cc1OC,-28%,-19%,·,-24,16µM*,·
N#CC1(Nc2ccc([N+](=O)[O-])cc2)CCCC1,-22%,-26%,·,-10,·,·
SMILES,DT40 TDP1 no CPT,DT40 TDP1 CPT,RORgamma inh,IL-1B inflam inh,ELG1 DNA repair,VP16 counter
O=C(COc1ccc(Cl)cc1)NCc1nnc(SCC(=O)Nc2ccc(F)cc2F)o1,6%,13µM*,18%,-8,10%,0%[10 µM]
CCOC(=O)C1CCN(CCC(=O)Nc2ccccc2OC)CC1,-4%,-22%,·,·,·,·
CCCc1ccc(S(=O)(=O)NCC2CCCN2CC)cc1 (stereo unspecified),3%,-12%,5%,-3,-3%,1%
CCc1cc(=O)oc2cc(C)cc(OC(C)C(=O)NCCCn3ccnc3)c12 (stereo unspecified),24%,-2%,-6%,-10,8%,-3%
CCc1nnc(NC(=O)CN2CCN(Cc3cccc(Cl)c3)CC2)s1,-24%,4%,2.5µM*,30,-16%,?
CC(C)C[C@@H](CC(=O)N[C@@H](CCC(=O)O)CC(=O)O)NC(=O)[C@@H]1CNCC[C@H]1NC(=O)C[C@H](CCCN)NC(=O)C[C@H](CO)NC(=O)[C@@H]1CNCC[C@H]1N,·,·,-28%,·,·,5%
Cc1ccc(CC(=O)Nc2ccc([N+](=O)[O-])cc2C)cc1,-4%,-15%,-4%,-57*,?,-9%
Cc1ccccc1NC(=O)CCS(=O)(=O)c1cccc2nonc12,15%,14%,-18%,-4,1%,-12%
CC(C)CC(=O)NC(=S)NNC(=O)c1ccc(NC(=O)C2CCCCC2)cc1,12µM*,21µM*,-7%,12,-2%,7%
Nc1ccn([C@@H]2O[C@H](CNC(=O)[C@H]3CCC(=O)N3)[C@@H](O)[C@H]2O)c(=O)n1,-7%,11%,·,21,·,·
CC[n+]1cccc(Br)c1,-2%,8%,·,·,·,·
Cc1ncsc1C(=O)NCc1ccc(N2CCCC2=O)cc1,-28%,?,13%,0,?,?
Brc1cccc[n+]1CCCC[n+]1ccccc1Br,16µM*,8.9µM*,·,·,·,·
